The source of these data is PubChem BioAssay (EPA / NIEHS).

Records with an inconclusive call do not appear. Active and inactive are the calls of the source. The calls were made as follows, unless noted: active = hit-call score of the fitted dose curve at least 0.9, where 1 is the maximum; inconclusive = response in the unintended direction; inactive = score below 0.9.

A short description of test [1]: ATG_PPRE_CIS: Attagene CIS-FACTORIAL HepG2 Assay for human Peroxisome Proliferator-activated Response Element (PPRE) (AID 2282958; active = hit-call score of the fitted dose curve at least 0.9, where 1 is the maximum; inactive = score below 0.9). The following applies: HepG2 PPRE cis-element reporter, Attagene transcription factor profiling; actives raise or lower the signal. The procedure, abridged: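 Cells are first transfected transiently with the multiplexed reporter library, then dosed for 24 h. Total RNA is reverse-transcribed, amplified, fluorescently end-labeled and HpaI-cut before capillary electrophoresis; activity is fitted bidirectionally against DMSO controls.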

Test [2] in a line: ATG_M_19_TRANS: Attagene TRANS-FACTORIAL HepG2 Assay for M19 Transcription Factor (Internal Marker) (AID 2282974). The following applies: HepG2 Attagene TRANS-FACTORIAL M19 internal marker reporter. In outline: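 Cells: human HepG2, transiently transfected with multiplexed reporter transcription units. Exposure: 24 h. Detection: RT-PCR of reporter mRNA with capillary electrophoresis. Analysis: gain-of-signal vs DMSO.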

Test [3] addresses human Peroxisome Proliferator-activated Receptor alpha (PPARa), PPARA (gene 5465) (UniProt Q07869). Briefly: ATG_PPARa_TRANS: Attagene TRANS-FACTORIAL HepG2 Assay for human Peroxisome Proliferator-activated Receptor alpha (PPARa) (AID 2283001). In outline:
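Exposure: 24 h, transiently transfected HepG2 cells. Endpoint: GAL4-UAS reporter mRNA, RT-PCR with capillary electrophoresis fluorescence. Baseline: DMSO; increases fitted.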

Test [4] addresses human RAR-related Orphan Receptor gamma (RORg), RORC (gene 6097) (UniProt P51449). Briefly: ATG_RORg_TRANS: Attagene TRANS-FACTORIAL HepG2 Assay for human RAR-related Orphan Receptor gamma (RORg) (AID 2283011). In outline: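 Transient MRTU transfection of HepG2 (TRANS format, exogenous NR-Gal4 chimera). 24 h dosing. Total RNA → oligo(dT) RT → PCR → 6-FAM labelling → HpaI cut → CE. Gain vs DMSO.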

The target in test [5] is Retinoic acid receptor RXR-alpha (Homo sapiens) (UniProt P19793). Briefly: ATG_RXRa_TRANS: Attagene TRANS-FACTORIAL HepG2 Assay for human Retinoid X Receptor alpha (RXRa) (AID 2283012). In outline: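 Read-out: fluorescent reporter-transcript fragments quantified by capillary electrophoresis after RT-PCR. Transiently transfected HepG2 cells carrying GAL4-UAS reporters and NR-GAL4 chimeras were exposed to chemical for 24 h; activity scored as increase over DMSO.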
Retinoic acid receptor RXR-alpha (Homo sapiens), sequence (P19793 whole entry, looked up, the tested form may be a part): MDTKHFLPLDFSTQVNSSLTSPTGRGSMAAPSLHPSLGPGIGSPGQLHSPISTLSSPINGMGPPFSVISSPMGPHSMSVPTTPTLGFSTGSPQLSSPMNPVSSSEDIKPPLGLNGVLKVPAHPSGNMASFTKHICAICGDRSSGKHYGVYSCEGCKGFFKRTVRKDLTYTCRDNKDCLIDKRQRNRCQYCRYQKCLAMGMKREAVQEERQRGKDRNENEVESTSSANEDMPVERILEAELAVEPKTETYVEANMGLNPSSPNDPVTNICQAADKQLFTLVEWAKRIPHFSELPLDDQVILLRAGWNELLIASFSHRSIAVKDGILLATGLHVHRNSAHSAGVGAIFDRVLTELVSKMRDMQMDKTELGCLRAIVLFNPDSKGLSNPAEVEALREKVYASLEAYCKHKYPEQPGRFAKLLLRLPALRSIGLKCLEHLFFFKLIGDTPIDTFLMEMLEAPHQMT

A short description of test [6]: ATG_XTT_Cytotoxicity: Cytotoxicity Assessment in the Attagene TRANS-FACTORIAL HepG2 Assay (AID 2283584). In outline:
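XTT readout of cell number in transfected HepG2 cells, 24 h post-dosing; DMSO serves as negative control and baseline, with activity taken as loss of viability signal.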

Test [7] has as its target Nuclear receptor subfamily 4 group A member 2 (Homo sapiens) (UniProt P43354). Briefly: ATG_NURR1_TRANS: Attagene TRANS-FACTORIAL HepG2 Assay for human Nuclear Receptor Related Protein 1 (NURR1) (AID 2282985). Conditions: HepG2 Attagene TRANS reporter, mRNA readout. In outline:
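Chimeric NR-Gal4 proteins were expressed in human HepG2 cells bearing GAL4-UAS reporter units, and induced reporter mRNA was quantified 24 h post-dosing by RT-PCR and capillary electrophoresis.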

Test [8] is described as follows: ATG_NF_kB_CIS: Attagene CIS-FACTORIAL HepG2 Assay for human Nuclear Factor Kappa B (NF-kB) (AID 2282991; active = hit-call score of the fitted dose curve at least 0.9, where 1 is the maximum; inactive = score below 0.9). Conditions: HepG2 Attagene cis-factorial NF-kB reporter mRNA; actives raise or lower the signal. In outline:
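Endogenous transcription factor activity in HepG2 was captured via cis-regulated reporter constructs; after 24 h dosing, reporter mRNA was reverse-transcribed, amplified, fluorescently labelled and sized by capillary electrophoresis, with activity fitted bidirectionally relative to DMSO.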

In test [9] the target is human RAR-related Orphan Receptor beta (RORb), RORB (gene 6096) (UniProt Q92753). The test is described as follows: ATG_RORb_TRANS: Attagene TRANS-FACTORIAL HepG2 Assay for human RAR-related Orphan Receptor beta (RORb) (AID 2283010). In outline: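 HepG2, transient MRTU transfection (GAL4-UAS reporters, exogenous NR-Gal4 chimeras); 24 h compound exposure; total RNA → RT-PCR → 6-FAM primer extension → HpaI digest → CE fluorescence. Positive direction vs DMSO baseline.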
human RAR-related Orphan Receptor beta (RORb), RORB (gene 6096), sequence (Q92753 whole entry, looked up, the tested form may be a part): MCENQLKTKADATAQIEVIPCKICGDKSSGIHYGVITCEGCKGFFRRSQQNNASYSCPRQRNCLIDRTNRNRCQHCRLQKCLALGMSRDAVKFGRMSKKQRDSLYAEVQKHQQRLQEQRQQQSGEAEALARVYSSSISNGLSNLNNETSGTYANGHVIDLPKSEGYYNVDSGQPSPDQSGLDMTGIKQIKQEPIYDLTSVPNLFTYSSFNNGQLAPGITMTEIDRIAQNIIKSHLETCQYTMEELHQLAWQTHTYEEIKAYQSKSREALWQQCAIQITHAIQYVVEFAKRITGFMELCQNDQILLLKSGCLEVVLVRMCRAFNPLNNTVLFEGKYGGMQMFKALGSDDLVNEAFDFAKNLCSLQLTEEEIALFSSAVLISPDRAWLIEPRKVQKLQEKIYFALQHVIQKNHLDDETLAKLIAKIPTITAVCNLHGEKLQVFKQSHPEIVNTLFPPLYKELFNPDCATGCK

Test [10] in a line: TOX21_p53_BLA_p3_viability: Viability Assessment in the Tox21 HCT-116 p53 Agonism Beta-lactamase Assay, Phase 3 (AID 2283593).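 Also: cells exposed to compound for 16 h before reading.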 The procedure, abridged:
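HCT-116 cells (4000/well) rested 5 h at 37C, then got DMSO compounds by pin tool (217-fold dilution) for 16 h at 37C, 5% CO2. After the bla read, CellTiter-Glo was added and luminescence read at 30 min, room temperature.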

In test [11] the target is Bile acid receptor (Homo sapiens) (UniProt Q96RI1). The test is described as follows: ATG_IR1_CIS: Attagene CIS-FACTORIAL HepG2 Assay for human Nuclear Receptor Subfamily 1 Group H Member 4 (NR1H4), IR1 submotif (AID 2282946; active = hit-call score of the fitted dose curve at least 0.9, where 1 is the maximum; inactive = score below 0.9). The following applies: IR1 reporter transcription, actives raise or lower the signal. The procedure, abridged: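 Readout: reporter transcript levels by RT-PCR with fluorescent capillary electrophoresis, from HepG2 cells transiently transfected with multiplexed cis-regulated reporters and dosed 24 h. Gain- or loss-of-signal fitted versus DMSO negative control.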
Bile acid receptor (Homo sapiens), sequence (Q96RI1 whole entry, looked up): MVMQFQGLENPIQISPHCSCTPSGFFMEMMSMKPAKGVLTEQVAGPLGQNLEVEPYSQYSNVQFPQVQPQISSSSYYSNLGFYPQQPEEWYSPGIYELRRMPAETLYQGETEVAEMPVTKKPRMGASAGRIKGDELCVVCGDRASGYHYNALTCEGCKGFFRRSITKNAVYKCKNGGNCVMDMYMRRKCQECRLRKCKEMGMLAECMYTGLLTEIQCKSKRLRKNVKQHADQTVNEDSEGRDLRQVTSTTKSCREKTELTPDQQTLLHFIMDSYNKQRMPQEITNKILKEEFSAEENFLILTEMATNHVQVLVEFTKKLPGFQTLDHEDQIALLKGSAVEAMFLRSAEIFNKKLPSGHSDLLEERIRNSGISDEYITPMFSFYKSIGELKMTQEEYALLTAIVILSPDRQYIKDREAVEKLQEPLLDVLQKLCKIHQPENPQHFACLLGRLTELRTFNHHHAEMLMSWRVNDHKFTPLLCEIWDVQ

Test [12] addresses Nuclear receptor subfamily 1 group I member 3 (Homo sapiens) (UniProt Q14994). The test is described as follows: ATG_CAR_TRANS: Attagene TRANS-FACTORIAL HepG2 Assay for human Constitutive Androstane Receptor (CAR) (AID 2282969).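 Also: activators raise reporter mRNA above DMSO so AC50 marks induction.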 Conditions: HepG2 Attagene TRANS-FACTORIAL CAR reporter. In outline:
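Steps: transient transfection of HepG2 with multiple GAL4-UAS reporter units; 24 h compound incubation; RNA isolation, RT-PCR, 6-FAM primer extension, HpaI digest; capillary electrophoresis. Gain-of-signal relative to DMSO negative control.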

Test [13] concerns the target Glucocorticoid receptor (Homo sapiens) (UniProt P04150). Briefly: ATG_GR_TRANS: Attagene TRANS-FACTORIAL HepG2 Assay for human Glucocorticoid Receptor (GR) (AID 2282978).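 Also: activators score as hits since higher reporter transcript over DMSO is fitted.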 The following applies: HepG2 Attagene TRANS GR reporter, mRNA transcription. In outline: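 In this trans-factorial format, exogenous NR-GAL4 chimeric proteins in transfected HepG2 cells regulate GAL4-UAS reporter transcription. After 24 h treatment, reporter mRNA induction relative to DMSO is read by RT-PCR and capillary electrophoresis.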

The target of test [14] is Oxysterols receptor LXR-alpha (Homo sapiens) (UniProt Q13133). Briefly: ATG_LXRa_TRANS: Attagene TRANS-FACTORIAL HepG2 Assay for human Liver X Receptor alpha (LXRa) (AID 2282980). Conditions: HepG2 Attagene TRANS reporter, LXRa transactivation. In outline: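 Read-out: reporter transcript levels by RT-PCR plus capillary electrophoresis, fluorescence intensity. Transiently transfected HepG2, exogenous NR-GAL4 chimera, GAL4-UAS reporters; 24 h compound exposure. Activity = increase over DMSO negative control.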

Test [15] deals with human Vitamin D Receptor (VDR), VDR (gene 7421) (UniProt P11473). The test is described as follows: ATG_VDR_TRANS: Attagene TRANS-FACTORIAL HepG2 Assay for human Vitamin D Receptor (VDR) (AID 2283022). The procedure, abridged: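 RT-PCR/capillary electrophoresis read-out of reporter mRNA induction in transiently transfected HepG2; 24 h dosing; chimeric NR-Gal4 (TRANS format); gain-of-signal fit against DMSO baseline.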
human Vitamin D Receptor (VDR), VDR (gene 7421), sequence (P11473 whole entry, looked up, the tested form may be a part): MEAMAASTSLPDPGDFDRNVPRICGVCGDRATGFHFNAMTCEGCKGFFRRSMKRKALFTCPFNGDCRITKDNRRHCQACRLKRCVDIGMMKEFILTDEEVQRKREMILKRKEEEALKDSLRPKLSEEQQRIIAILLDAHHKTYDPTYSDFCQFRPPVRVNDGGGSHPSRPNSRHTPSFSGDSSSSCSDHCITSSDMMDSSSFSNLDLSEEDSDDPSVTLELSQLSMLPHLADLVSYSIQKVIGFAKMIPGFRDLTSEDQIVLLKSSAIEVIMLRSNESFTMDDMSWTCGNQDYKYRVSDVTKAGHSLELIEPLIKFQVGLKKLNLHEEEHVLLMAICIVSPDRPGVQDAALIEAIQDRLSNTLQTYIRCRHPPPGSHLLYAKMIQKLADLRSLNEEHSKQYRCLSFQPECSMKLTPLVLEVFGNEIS

Test [16] concerns the target Retinoic acid receptor alpha (Homo sapiens) (UniProt P10276). Briefly: ATG_DR5_RAR_CIS: Attagene CIS-FACTORIAL HepG2 Assay for human Retinoic Acid Receptor Alpha (RARE), DR5 submotif (AID 2282934; active = hit-call score of the fitted dose curve at least 0.9, where 1 is the maximum; inactive = score below 0.9;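 as to AC50: reporter responds to endogenous RAR alpha beta and gamma in HepG2 not RARA alone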). The following applies: HepG2 Attagene cis-factorial RARE DR5 reporter, mRNA; actives raise or lower the signal. The procedure, abridged:
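HepG2 cells transiently transfected with multiplexed reporter units under cis (DR5 RARE) promoters, so endogenous transcription factor activity is measured. After 24 h compound exposure, reporter mRNA is quantified by RT-PCR with fluorescent labelling and capillary electrophoresis; bidirectional fitting versus DMSO.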

In test [17] the target is human Peroxisome Proliferator-activated Receptor delta (PPARd), PPARD (gene 5467) (UniProt Q03181). Briefly: ATG_PPARd_TRANS: Attagene TRANS-FACTORIAL HepG2 Assay for human Peroxisome Proliferator-activated Receptor delta (PPARd) (AID 2283002). In outline:
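HepG2 cells transiently transfected with multiplexed GAL4-UAS reporter units and exogenous chimeric NR-Gal4 proteins; 24 h compound exposure. Reporter mRNA measured by RT-PCR, 6-FAM labelling, HpaI digestion and capillary electrophoresis; gain of signal versus DMSO.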

Test [18] in a line: CCTE_Harrill_HTTr_Viability_MCF7: CCTE's 6-hour Cell Viability Assessment for the High-Throughput Transcriptomics (HTTr) Platform, in MCF-7 cells cultured in DMEM + 10% fetal bovine serum, Harrill Lab (AID 2284010; active = hit-call score of the fitted dose curve at least 0.9, where 1 is the maximum; inactive = score below 0.9). The procedure, abridged:
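PI exclusion, high-content imaging; 8-pt dilution series, 6 h exposure; bidirectional fit vs DMSO (neg. ctrl/baseline); gain of signal = loss of membrane integrity.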

Test [19] is described as follows: CCTE_Harrill_HTTr_Apoptosis_MCF7: CCTE's 6-hour Apoptosis Assessment for the High-Throughput Transcriptomics (HTTr) Platform, in MCF-7 cells cultured in DMEM + 10% fetal bovine serum, Harrill Lab (AID 2284011; active = hit-call score of the fitted dose curve at least 0.9, where 1 is the maximum; inactive = score below 0.9). The procedure, abridged:
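Read-out: CellEvent Caspase 3/7 Green signal by high content imaging, gain-of-signal indicating apoptosis. MCF-7 cells, DMEM + 10% FBS, eight-point dilution series, 6 h exposure. Curves fitted bidirectionally relative to DMSO negative control.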

Retinoic acid receptor alpha (Homo sapiens), sequence (P10276 whole entry, looked up): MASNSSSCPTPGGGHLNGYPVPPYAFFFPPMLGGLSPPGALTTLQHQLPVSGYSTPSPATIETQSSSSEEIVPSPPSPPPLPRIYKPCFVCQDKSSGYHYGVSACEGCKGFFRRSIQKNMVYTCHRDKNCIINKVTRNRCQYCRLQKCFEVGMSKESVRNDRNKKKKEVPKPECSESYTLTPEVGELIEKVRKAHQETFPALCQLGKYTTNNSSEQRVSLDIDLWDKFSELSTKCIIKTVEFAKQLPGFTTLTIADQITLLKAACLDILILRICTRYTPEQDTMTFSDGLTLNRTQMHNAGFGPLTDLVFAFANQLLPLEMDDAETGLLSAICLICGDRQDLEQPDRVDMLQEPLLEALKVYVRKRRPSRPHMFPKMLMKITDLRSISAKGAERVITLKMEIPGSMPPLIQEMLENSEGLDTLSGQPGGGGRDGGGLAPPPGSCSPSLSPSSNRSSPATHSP
human RAR-related Orphan Receptor gamma (RORg), RORC (gene 6097), sequence (P51449 whole entry, looked up, the tested form may be a part): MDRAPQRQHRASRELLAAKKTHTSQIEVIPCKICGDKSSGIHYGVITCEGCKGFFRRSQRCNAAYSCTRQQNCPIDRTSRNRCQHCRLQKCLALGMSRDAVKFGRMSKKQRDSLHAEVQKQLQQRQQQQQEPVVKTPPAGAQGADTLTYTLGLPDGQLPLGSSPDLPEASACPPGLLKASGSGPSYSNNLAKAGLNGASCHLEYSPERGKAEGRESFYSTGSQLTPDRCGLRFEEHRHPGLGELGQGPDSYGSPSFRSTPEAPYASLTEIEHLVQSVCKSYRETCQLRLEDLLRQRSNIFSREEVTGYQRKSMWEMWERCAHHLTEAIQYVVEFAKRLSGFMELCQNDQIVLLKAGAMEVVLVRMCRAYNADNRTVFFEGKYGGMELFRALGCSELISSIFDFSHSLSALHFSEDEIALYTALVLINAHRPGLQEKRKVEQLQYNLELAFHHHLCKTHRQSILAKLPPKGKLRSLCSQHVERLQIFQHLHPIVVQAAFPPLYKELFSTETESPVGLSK
Nuclear receptor subfamily 1 group I member 3 (Homo sapiens), sequence (Q14994 whole entry, looked up, the tested form may be a part): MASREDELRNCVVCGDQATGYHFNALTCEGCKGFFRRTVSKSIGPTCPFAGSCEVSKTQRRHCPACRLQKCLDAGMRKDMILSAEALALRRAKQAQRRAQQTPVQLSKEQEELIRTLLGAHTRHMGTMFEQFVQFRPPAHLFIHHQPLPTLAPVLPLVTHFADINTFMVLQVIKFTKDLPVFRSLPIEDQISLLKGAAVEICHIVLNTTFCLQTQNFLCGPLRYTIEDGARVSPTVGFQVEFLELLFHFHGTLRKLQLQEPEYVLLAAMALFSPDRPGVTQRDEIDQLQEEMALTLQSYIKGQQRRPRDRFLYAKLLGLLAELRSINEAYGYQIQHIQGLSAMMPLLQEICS
Nuclear receptor subfamily 4 group A member 2 (Homo sapiens), sequence (P43354 whole entry, looked up, the tested form may be a part): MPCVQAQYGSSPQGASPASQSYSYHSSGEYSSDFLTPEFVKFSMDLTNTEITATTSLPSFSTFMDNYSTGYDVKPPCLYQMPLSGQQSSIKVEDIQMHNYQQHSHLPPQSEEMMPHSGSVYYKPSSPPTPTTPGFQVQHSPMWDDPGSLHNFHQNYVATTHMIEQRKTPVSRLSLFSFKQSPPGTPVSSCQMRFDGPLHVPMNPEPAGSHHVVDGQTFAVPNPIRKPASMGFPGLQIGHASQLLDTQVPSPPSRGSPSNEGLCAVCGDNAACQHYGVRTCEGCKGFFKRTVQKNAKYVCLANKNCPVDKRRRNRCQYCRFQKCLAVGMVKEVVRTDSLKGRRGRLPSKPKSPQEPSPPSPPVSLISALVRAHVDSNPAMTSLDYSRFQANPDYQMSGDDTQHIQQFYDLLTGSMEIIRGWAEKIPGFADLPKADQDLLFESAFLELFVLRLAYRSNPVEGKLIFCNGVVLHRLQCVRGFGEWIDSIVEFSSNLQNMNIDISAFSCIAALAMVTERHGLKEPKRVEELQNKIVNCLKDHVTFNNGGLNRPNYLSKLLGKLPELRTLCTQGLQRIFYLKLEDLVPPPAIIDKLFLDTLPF
human Peroxisome Proliferator-activated Receptor delta (PPARd), PPARD (gene 5467), sequence (Q03181 whole entry, looked up, the tested form may be a part): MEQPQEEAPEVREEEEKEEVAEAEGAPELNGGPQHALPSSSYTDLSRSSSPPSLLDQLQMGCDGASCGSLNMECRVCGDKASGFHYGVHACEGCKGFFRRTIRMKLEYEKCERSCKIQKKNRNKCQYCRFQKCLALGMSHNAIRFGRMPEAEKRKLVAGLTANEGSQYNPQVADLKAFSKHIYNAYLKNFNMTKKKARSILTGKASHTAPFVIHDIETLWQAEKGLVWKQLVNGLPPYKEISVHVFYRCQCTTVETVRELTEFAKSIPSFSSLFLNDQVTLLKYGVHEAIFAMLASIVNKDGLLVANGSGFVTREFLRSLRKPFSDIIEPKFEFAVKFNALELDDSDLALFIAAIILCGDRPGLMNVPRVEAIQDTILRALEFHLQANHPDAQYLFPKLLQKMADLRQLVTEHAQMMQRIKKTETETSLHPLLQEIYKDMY
Glucocorticoid receptor (Homo sapiens), sequence (P04150 whole entry, looked up, the tested form may be a part): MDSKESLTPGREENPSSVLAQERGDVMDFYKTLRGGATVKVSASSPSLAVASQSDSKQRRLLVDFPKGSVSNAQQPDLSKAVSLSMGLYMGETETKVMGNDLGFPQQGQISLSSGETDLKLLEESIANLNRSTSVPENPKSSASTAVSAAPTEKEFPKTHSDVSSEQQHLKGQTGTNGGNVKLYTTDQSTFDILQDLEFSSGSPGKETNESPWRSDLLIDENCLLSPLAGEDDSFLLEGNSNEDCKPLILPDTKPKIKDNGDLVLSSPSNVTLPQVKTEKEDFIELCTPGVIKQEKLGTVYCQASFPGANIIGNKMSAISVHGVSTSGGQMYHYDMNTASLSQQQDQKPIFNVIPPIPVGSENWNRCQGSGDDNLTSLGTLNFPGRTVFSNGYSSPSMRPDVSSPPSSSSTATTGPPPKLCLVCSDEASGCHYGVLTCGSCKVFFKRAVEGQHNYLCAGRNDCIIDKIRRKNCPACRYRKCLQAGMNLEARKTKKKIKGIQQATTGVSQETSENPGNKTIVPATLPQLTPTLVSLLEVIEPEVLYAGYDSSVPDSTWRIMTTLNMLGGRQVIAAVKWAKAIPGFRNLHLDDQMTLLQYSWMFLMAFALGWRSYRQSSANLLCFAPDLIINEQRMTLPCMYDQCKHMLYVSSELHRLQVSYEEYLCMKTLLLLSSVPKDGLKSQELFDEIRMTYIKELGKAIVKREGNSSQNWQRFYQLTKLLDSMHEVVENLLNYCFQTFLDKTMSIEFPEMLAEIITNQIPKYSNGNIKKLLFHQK

In the case of `CCNCC`, the compound was classed as inactive in test [1], in test [2], in test [3], in [4], in test [5] and in test [6].
As for `CC1(C)C(=O)NC(=O)NC1=O`, the result in test [2], in test [7], in test [8], in test [9], in test [4] and in [5] was inactive. Also, the compound was called inactive in [6] and in test [10].
Regarding `O=P(O)(Oc1ccccc1)Oc1ccccc1`, the result in test [11], in test [12], in [13], in test [14], in [7] and in test [8] was inactive. Besides, the result in [5], in [15] and in [6] was inactive.
As for `CCC1CCC(=O)O1` (centres undefined), the outcome in test [16], in [17], in [4] and in test [15] was inactive.
For `Nc1ccc([N+](=O)[O-])cc1N`, the result in test [16], in [1], in [14], in test [7], in test [17] and in test [9] was inactive. The compound was classed as inactive in test [4], in test [5], in test [15], in test [6] and in [10].
With `O=c1[nH]c(Cl)c(Cl)cc1Cl`, the outcome in test [16], in test [11], in test [12], in [2], in [3] and in test [17] was inactive. Also, the call in test [9], in test [4], in [5], in [15], in test [6] and in test [18] was inactive. For the same compound, in [19], the outcome was inactive.
In general, AC50 refers to the concentration giving half of the maximal activity seen. On to `O=[N+]([O-])O.O=[N+]([O-])O.[Cd]`, for which, in test [16], the AC50 is 2.08 µM (active). Besides, the compound was called inactive in test [2], in [7], in [9] and in [10].
Regarding `ClC1=C(Cl)[C@]2(Cl)[C@@H]3[C@@H](Cl)[C@H](Cl)C[C@@H]3[C@@]1(Cl)C2(Cl)Cl`, the outcome in [16], in test [11], in test [1], in [12], in test [2] and in test [13] was inactive. Also, the outcome in test [8] and in test [9] was inactive.
